Assay results taken from PubChem BioAssay AID493098 (Sanford-Burnham Center for Chemical Genomics, 2011).
Values joined by “and” are separate entries in the source; they are usually repeats but may differ in a detail not shown here. Equal values may be shown once. In all, about 340,000 compounds went through this assay and about 1,700 (0.5%) were called active.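 Rule for the calls: active = compounds whose inhibition of the agonist-driven luminescence signal at 20 µM reaches about 50% (limit read from the data); inactive = the rest.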 The list comes from a sample in which actives are over-represented; it also holds similar structures and randomly drawn compounds.

Target: C-C chemokine receptor type 6 (Homo sapiens) (UniProt P51684)
Assay: blockers of CCL20-driven beta-arrestin recruitment to CCR6 – cell-based, CHO-K1, luminescence, uHTS, primary screen (AID 493098);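 note: cells stimulated with CCL20 at 14 nM final; plate controls were DMSO with CCL20 for no effect and DMSO without agonist for full effect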
Conditions: CHO-K1 CCR6 PathHunter beta-arrestin, CCL20-stimulated, at 20 µM, active compounds read high

Sequence of C-C chemokine receptor type 6 (Homo sapiens) (P51684 whole entry, looked up): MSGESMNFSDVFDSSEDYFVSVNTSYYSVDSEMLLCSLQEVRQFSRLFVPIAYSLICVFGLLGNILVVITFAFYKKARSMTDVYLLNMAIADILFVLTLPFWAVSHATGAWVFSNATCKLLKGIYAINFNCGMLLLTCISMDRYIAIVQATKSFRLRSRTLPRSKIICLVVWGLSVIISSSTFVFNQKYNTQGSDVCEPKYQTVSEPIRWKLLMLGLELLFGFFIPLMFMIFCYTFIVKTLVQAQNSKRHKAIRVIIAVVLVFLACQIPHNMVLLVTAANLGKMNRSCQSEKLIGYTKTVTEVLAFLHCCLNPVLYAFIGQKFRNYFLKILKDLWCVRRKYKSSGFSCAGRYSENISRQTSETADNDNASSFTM

Row | Structure (SMILES) | inhibition
1 | O=[N+]([O-])c1ccccc1S(=O)(=O)Nc1cccc2cccnc12 | 54.6% (active)
2 | O=[N+]([O-])c1c(NCCO)cc(Sc2nc3ccccc3s2)c2nonc12 | 114% (active)
3 | O=C(N/N=C/c1cc(Cl)cc([N+](=O)[O-])c1O)C(O)(c1ccccc1)c1ccccc1 | 54.2% (active)
4 | C/C=C/C=C/C(=O)O | -5.26% (inactive)
5 | O=S(=O)(c1ccc(NC(=S)NN=C(C2CC2)C2CC2)cc1)N1CCOCC1 | 15.7% (inactive)
6 | S=C(NN=C1CCN(Cc2ccccc2)CC1)NC1CCCCC1 | 21.4% (inactive)
7 | Cc1cccc(CS(=O)(=O)c2ncc(Cl)c(C(=O)Nc3ccc(F)cc3)n2)c1 | 79.4% (active)
8 | COc1cc(/C=C2/C(=O)NN(c3ccc(F)cc3)C2=O)cc([N+](=O)[O-])c1O | 51.9% (active)
9 | CN(C)S(=O)(=O)Oc1ccccc1C(=O)Nc1ccccc1Cl | 8.47% (inactive)
10 | O=C(NNC(=O)c1cnccc1C(F)(F)F)c1ccc(Cl)cc1 | -1.91% (inactive)
11 | Cc1ccc(S(=O)(=O)NCc2ccc(C(=O)NC3CCC(C)CC3)cc2)cc1 (stereo not drawn) | 19.3% (inactive)
12 | Cc1ccc(CS(=O)(=O)c2ncc(Cl)c(C(=O)Nc3nnc(C)s3)n2)cc1 | -7.39% (inactive)
13 | O=[N+]([O-])c1cc(Cl)cc(/C=N/NC(=S)Nc2cc(S(=O)(=O)N3CCOCC3)ccc2Cl)c1O | 63.1% (active)
14 | CC1CN(C(=O)COC(=O)c2cccc(NS(=O)(=O)c3ccccc3)c2)CC(C)O1 (stereo not drawn) | -4.23% (inactive)
15 | C=CS(=O)c1sc(Cl)c(N2CCOCC2)c1[N+](=O)[O-] (stereo not drawn) | 93.5% (active)
16 | CC(=O)N(C1=C(Cl)C(=O)c2ccccc2C1=O)c1ccc(C(=O)O)cc1 | 11.9% (inactive)
17 | Cc1c(NC(=O)CSc2nnnn2-c2ccc(C(=O)O)cc2)c(=O)n(-c2ccccc2)n1C | 10.9% (inactive)
18 | COc1cc(CN2CC(C)CC(C)C2)cc([N+](=O)[O-])c1O (stereo not drawn) | 5.99% (inactive)
19 | c1ccc2c(c1)OC1OC2Oc2ccccc21 | 19.4% (inactive)
20 | Cc1c(S(=O)(=O)N2CC(C)CC(C)C2)c(=O)n(C)c(=O)n1C (stereo not drawn) | -1.65% (inactive)
21 | N#CC1(NC(=O)COC(=O)Cc2n[nH]c(=O)c3ccccc23)CCCCC1 | -0.31% (inactive)
22 | COc1ccc(C(=O)NC2CC2)cc1OC1CCN(C/C=C/c2ccccc2)CC1 | 3.46% (inactive)
23 | CCn1c(=O)c2ccccc2n(CC(=O)N2CCCc3ccccc32)c1=O | 9.45% (inactive)
24 | Cc1ccc(S(=O)(=O)N2CCN(CC(=O)N/N=C/c3cc([N+](=O)[O-])ccc3Cl)CC2)cc1 | -22.1% (inactive)

Row | Structure (SMILES) | inhibition
25 | CCc1ccc(CNC(=O)C2CCCN(c3nc4ccccc4o3)C2)cc1 (stereo not drawn) | -4.97% (inactive)
26 | CCOc1ccc2[nH]c3nc(SCC(=O)NC4CCCC4)nnc3c2c1 | 15.4% (inactive)
27 | CCN(CC)CCCN=Cc1c(O)n(-c2ccc(C)cc2)c(=O)c2ccccc12 | 6.64% (inactive)
28 | COC(=O)C1=C(C)N(C)C(C)=C(C(=O)OC)C1c1cccc(Br)c1 | 36.4% (inactive)
29 | CC1(C)CC2CC(C)(CN2c2ncnc3ccc(Br)cc23)C1 (stereo not drawn) | 10.7% (inactive)
30 | COc1ccc2c(c1)[C@H]1[C@H](CO2)[C@H](c2ccccc2)[C@]2(C)C(=O)Nc3cc(F)c(F)cc3C(=O)N12 | -0.31% (inactive)
31 | COc1ccc(OC(C)C(=O)Nc2cccnc2)cc1 (stereo not drawn) | 9.87% (inactive)
32 | Cc1nc(-c2ccc(F)cc2)c(CC(=O)Nc2cc(S(=O)(=O)N3CCCCC3)ccc2C)s1 | 5.08% (inactive)
33 | Cc1ccc(Oc2ccc3c(c2)C(=O)N(c2cccc4cccnc24)C3=O)cc1 | 8.43% (inactive)
34 | O=C(CN(Cc1ccc(Br)cc1)S(=O)(=O)c1ccccc1)NCc1ccncc1 | 28.9% (inactive)
35 | CCn1nc(C)c(CN2CCN(Cc3ccc(OC)c(C)c3C)C(CCO)C2)c1C (stereo not drawn) | 5.51% (inactive)
36 | Cc1ccccc1C(=O)OC1OC(=O)C(Cl)=C1Nc1ccccc1 (stereo not drawn) | 17.2% (inactive)
37 | COc1cc2c(-c3ccc4c(c3)OCO4)c(-c3ccsc3)oc(=O)c2cc1OC | 21% (inactive)
38 | O=c1nc(N/N=C/c2ccco2)cn[nH]1 | 3.85% (inactive)
39 | COc1ccc(F)cc1C(=O)COC(=O)c1n[nH]c(=O)c2ccccc12 | 24.8% (inactive)
40 | CCC(C)N(C(=O)Cn1nc(C)c([N+](=O)[O-])c1C)C1CCS(=O)(=O)C1 (stereo not drawn) | -5.11% (inactive)
41 | COC(=O)[C@]1(C)CCC[C@@]2(C)C3CC[C@]4(OC(C)=O)C[C@@]3(CCC21)CC4=NO (stereo partly drawn) | -0.25% (inactive)
42 | CCOc1ccc(S(=O)(=O)N2CCCCC2)cc1NC(=O)CN1CCCC1c1cccs1 (stereo not drawn) | 13.2% (inactive)
43 | COc1cccc(/C=C2/SC(=S)N(CC(=O)NC3C=CS(=O)(=O)C3)C2=O)c1 (stereo not drawn) | -8.12% (inactive)
44 | COc1ccc(NC(=O)CC(NC(C)c2ccccc2)C(=O)O)cc1 (stereo not drawn) | 0.17% (inactive)
45 | CCn1c(SCC(=O)N/N=C/c2ccncc2)nc2ccccc21 | 10.1% (inactive)
46 | S=c1[nH]nc(/C=C/c2ccccc2)o1 | -11.1% (inactive)
47 | COc1ccc(OC)c(-c2csc(NC(=O)C3=NNC(=O)CC3)n2)c1 | -1% (inactive)
48 | CCOc1ccc(NC(=O)c2nc(SCC)ncc2Cl)cc1 | 3.21% (inactive)

Row | Structure (SMILES) | inhibition
49 | O=[N+]([O-])c1ccc(O)c(/C=N/Nc2ccccc2[N+](=O)[O-])c1 | 55.9% (active)
50 | Cc1ccc(Cn2c(C)c3cnn(CC(=O)NCc4ccccn4)c(=O)c3c2C)cc1 | -8.58% (inactive)
51 | O=C(Nc1ccc(F)cc1)c1ccc(S(=O)(=O)NCc2cccnc2)cc1 | -1.15% (inactive)
52 | CCC(CC)c1nnc(NC(=O)C2=COCCO2)s1 | -8.69% (inactive)
53 | O=C(NNc1cc(Cl)ccc1Cl)c1cccnc1Cl | 13.2% (inactive)
54 | O=C(NC(=S)Nc1ncccn1)c1ccccc1Br | 1.75% (inactive)
55 | O=C(C1CCCO1)N(Cc1ccccc1)c1ccccc1 (stereo not drawn) | 2.47% (inactive)
56 | Cc1ccc(S(=O)(=O)N2CCC(Oc3ccc(-n4cnnn4)cc3)CC2)cc1 | 3.04% (inactive)
57 | O=C1/C(=C\c2ccc([N+](=O)[O-])cc2)CS(=O)(=O)C/C1=C/c1ccc([N+](=O)[O-])cc1 | 102% (active)
58 | COc1ccc(C(C#N)(CC(=O)O)c2cnccn2)cc1OC (stereo not drawn) | 14.6% (inactive)
59 | COc1ccc(CCC(=O)c2ccc(OC)cc2)cc1 | 11.9% (inactive)
60 | O=C1Nc2ccc([N+](=O)[O-])cc2C1=Nc1cccc(CO)c1 | 57.4% (active)
61 | O=[N+]([O-])/C=C/c1ccc2c(ccn2Cc2ccccc2)c1 | 91.2% (active)
62 | CCOc1ccc(-n2c(O)c(/C=N/Nc3nc(C)cc(C)n3)c3ccccc3c2=O)cc1 | 52.4% (active)
63 | O=C(CSc1cccc2cccnc12)N/N=C/c1cccnc1 | 61.7% (active)
64 | Nc1ccc(SCCN2C(=O)c3ccccc3C2=O)cc1 | -6.02% (inactive)
65 | CN1C=CC=C/C1=C1\SC(=S)N(Cc2ccccc2)C1=O | 25.3% (inactive)
66 | CC(C)NC(=O)c1ccc(Sc2ccccc2)c([N+](=O)[O-])c1 | 10.2% (inactive)
67 | COCCn1c(SCC(=O)Nc2ccccc2F)nc2c(c1=O)SCC2 | -9.89% (inactive)
68 | CC(=O)c1sc(N/N=C\c2ccc(C)cc2)nc1C | 20.1% (inactive)
69 | CC(=NNC(=S)N1CCCCCC1)c1ccccn1 | 21.3% (inactive)
70 | CCOC(=O)c1nnn2c1nc(N1CCN(c3ccccc3)CC1)c1ccccc12 | 13.9% (inactive)
71 | CC(=O)/C(=N\Nc1ccc(Cl)cc1Cl)Sc1cccc2cccnc12 | 65.9% (active)
72 | C=CCn1c(C(C)NC(=O)CC)nc2ccccc21 (stereo not drawn) | 2.5% (inactive)

Row | Structure (SMILES) | inhibition
73 | Cc1cccc(C)c1N1CCN(S(=O)(=O)N2CCCCC2)CC1 | 18.8% (inactive)
74 | CC1=C/C(=N\OS(=O)(=O)c2ccccc2)C=CC1=O | 80.3% (active)
75 | O=C(Cc1ccccc1)N1N=C(c2ccncc2)CC1(O)C(F)(F)F (stereo not drawn) | 6.09% (inactive)
76 | Cc1cccc(CSc2ccc(-c3cccs3)nn2)c1 | 7.33% (inactive)
77 | O=[N+]([O-])c1ccc(N2CCOCC2)cc1 | 7.93% (inactive)
78 | S=C(NCCc1ccccc1)NCC1CCCO1 (stereo not drawn) | 8.39% (inactive)
79 | COc1ccc(C(=O)NC(=S)NNC(=O)CCc2ccccc2)cc1 | 63.5% (active)
80 | O=C(N/N=C/c1cc(Br)c(O)c([N+](=O)[O-])c1)C(O)(c1ccccc1)c1ccccc1 | 33.5% (inactive)
81 | CNC(=S)Nc1ccc([N+](=O)[O-])cc1 | 7.58% (inactive)
82 | C=CCn1c(P(C)(=O)O)nc2ccccc21 | 2.22% (inactive) and 1.13% (inactive)
83 | CCn1c(=S)[nH]c2cc(S(=O)(=O)N3CCOCC3)ccc21 | -2.44% (inactive)
84 | C/C(N)=C(/C#N)C(=O)COC(=O)C1=NN(c2ccccc2)C(=O)CC1 | 7.03% (inactive)
85 | CSCCC(NC(=O)COc1ccccc1)C(=O)OCCOc1ccc(Br)cc1 (stereo not drawn) | 12.1% (inactive)
86 | CCN(CC)C(=O)c1nc[nH]c1C(=O)N(C)Cc1ccccc1 | 9.33% (inactive)
87 | CCOc1ccc(C(=O)NC(=S)Nc2ccc(NC(=O)C(C)C)cc2)cc1[N+](=O)[O-] | 28.1% (inactive)
88 | CN(CC(=O)Nc1ccc(OC(F)F)cc1)S(=O)(=O)/C=C/c1ccccc1 | 59.9% (active)
89 | NS(=O)(=O)c1cc(C(=O)OCC(=O)NNC(=O)c2ccccc2)ccc1Cl | 0.62% (inactive)
90 | C=CCn1c(N)c(C(=O)OCC(C)C)c2nc3ccccc3nc21 | 56.9% (active)
91 | CC(=O)c1sc(N/N=C/c2ccc(C(C)C)cc2)nc1C | -0.42% (inactive)
92 | CN(C)C(=S)N=c1ssc(=S)n1Cc1ccco1 | 59.8% (active)
93 | NCC(=O)c1cccc2ccc[n+]([O-])c12 | -4.01% (inactive)
